We go through eight compounds from ChEMBL document CHEMBL2218924, “A broad activity screen in support of a chemogenomic map for kinase signalling research and drug discovery” (Biochem J, 2013).

Assay [1] has as its target T1, Serine/threonine-protein kinase BRSK1 (Homo sapiens) (UniProt Q8TDC3).
T1 sequence (whole entry): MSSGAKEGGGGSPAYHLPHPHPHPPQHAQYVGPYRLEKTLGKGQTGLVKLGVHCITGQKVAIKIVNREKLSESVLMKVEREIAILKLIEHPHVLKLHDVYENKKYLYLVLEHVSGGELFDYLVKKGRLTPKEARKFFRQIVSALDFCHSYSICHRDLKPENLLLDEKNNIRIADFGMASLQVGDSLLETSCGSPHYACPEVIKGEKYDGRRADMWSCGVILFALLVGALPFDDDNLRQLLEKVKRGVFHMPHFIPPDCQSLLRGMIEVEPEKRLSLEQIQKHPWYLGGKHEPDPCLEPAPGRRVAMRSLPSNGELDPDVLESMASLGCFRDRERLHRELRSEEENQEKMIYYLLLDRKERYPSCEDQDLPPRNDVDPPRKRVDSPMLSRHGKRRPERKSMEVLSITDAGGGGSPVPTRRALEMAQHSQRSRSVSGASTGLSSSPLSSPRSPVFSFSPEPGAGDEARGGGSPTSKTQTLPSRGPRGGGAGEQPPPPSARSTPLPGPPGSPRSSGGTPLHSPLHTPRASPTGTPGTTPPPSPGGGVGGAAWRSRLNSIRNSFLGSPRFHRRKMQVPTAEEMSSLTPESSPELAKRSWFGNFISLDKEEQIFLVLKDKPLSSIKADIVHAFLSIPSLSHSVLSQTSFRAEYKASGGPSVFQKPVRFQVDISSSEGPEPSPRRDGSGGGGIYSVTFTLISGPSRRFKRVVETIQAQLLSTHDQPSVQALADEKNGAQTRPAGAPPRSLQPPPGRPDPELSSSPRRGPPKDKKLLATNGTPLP
Particulars: at 1 µM.

Assay [2] deals with T1, Serine/threonine-protein kinase BRSK1 (Homo sapiens). Particulars: at 10 µM.
Assay [3] deals with T2, Cyclin-dependent kinase 2/cyclin A (Homo sapiens) (UniProt P24941+P20248+P78396). Particulars: at 1 µM.
Assay [4] has as its target T2, Cyclin-dependent kinase 2/cyclin A (Homo sapiens). Particulars: at 10 µM.
In assay [5] the target is T3, Cyclin-dependent kinase 2/cyclin E (Homo sapiens) (UniProt P24864+P24941+O96020). The settings on record: at 10 µM.
The target of assay [6] is T4, CDK3/cyclin E (Homo sapiens) (UniProt P24864+O96020+Q00526). The settings on record: at 1 µM.
The target in assay [7] is T4, CDK3/cyclin E (Homo sapiens). The settings on record: at 10 µM.
The target of assay [8] is T5, Cyclin-dependent kinase 5/CDK5 activator 1 (Homo sapiens) (UniProt Q00535+Q15078). The settings on record: at 1 µM.
The target in assay [9] is T5, Cyclin-dependent kinase 5/CDK5 activator 1 (Homo sapiens). The settings on record: at 10 µM.
The target is the same in assay [10]. The settings on record: at 1 µM. This is another data set of the same source.
The target is the same in assay [11]. Particulars: at 10 µM. This is another data set of the same source.
Assay [12] has as its target T6, CDK6/cyclin D3 (Homo sapiens) (UniProt P30281+Q00534). Particulars: at 1 µM.
Assay [13] addresses T6, CDK6/cyclin D3 (Homo sapiens). The settings on record: at 10 µM.
The target of assay [14] is T7, Cyclin-dependent kinase 7/ cyclin H (Homo sapiens) (UniProt P51946+P50613). The settings on record: at 1 µM.
Assay [15] deals with T7, Cyclin-dependent kinase 7/ cyclin H (Homo sapiens). The settings on record: at 10 µM.
Assay [16] concerns the target T8, Serine/threonine-protein kinase BRSK2 (Homo sapiens) (UniProt Q8IWQ3).
T8 sequence (whole entry): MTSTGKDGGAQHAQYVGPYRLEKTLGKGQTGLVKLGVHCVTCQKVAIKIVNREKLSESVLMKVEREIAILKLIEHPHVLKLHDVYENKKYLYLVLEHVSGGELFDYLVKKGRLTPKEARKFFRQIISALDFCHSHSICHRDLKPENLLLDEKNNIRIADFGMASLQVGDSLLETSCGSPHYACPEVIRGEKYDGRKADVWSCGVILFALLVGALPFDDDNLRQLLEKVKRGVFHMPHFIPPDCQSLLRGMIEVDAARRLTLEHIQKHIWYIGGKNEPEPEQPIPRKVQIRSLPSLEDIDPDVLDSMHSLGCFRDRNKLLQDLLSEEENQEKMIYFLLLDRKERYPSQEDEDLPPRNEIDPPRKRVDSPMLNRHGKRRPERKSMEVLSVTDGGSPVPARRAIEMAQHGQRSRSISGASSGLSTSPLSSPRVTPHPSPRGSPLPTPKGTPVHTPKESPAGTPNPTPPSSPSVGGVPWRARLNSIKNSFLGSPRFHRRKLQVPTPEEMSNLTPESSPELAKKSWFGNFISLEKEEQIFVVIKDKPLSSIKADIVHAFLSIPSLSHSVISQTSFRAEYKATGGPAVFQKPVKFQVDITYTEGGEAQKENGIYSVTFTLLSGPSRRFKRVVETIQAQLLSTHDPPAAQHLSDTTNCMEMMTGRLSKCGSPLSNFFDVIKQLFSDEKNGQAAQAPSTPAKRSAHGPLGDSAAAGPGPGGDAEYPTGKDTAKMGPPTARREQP
The settings on record: at 1 µM.

The target in assay [17] is T8, Serine/threonine-protein kinase BRSK2 (Homo sapiens). Particulars: at 10 µM.
The target of assay [18] is T9, Cyclin-dependent kinase 1/cyclin B1 (Homo sapiens) (UniProt P06493+P14635). Particulars: at 1 µM.
The target of assay [19] is T9, Cyclin-dependent kinase 1/cyclin B1 (Homo sapiens). Particulars: at 10 µM.
The target in assay [20] is T3, Cyclin-dependent kinase 2/cyclin E (Homo sapiens). Particulars: at 1 µM.

T9 sequence (P06493 whole entry, looked up): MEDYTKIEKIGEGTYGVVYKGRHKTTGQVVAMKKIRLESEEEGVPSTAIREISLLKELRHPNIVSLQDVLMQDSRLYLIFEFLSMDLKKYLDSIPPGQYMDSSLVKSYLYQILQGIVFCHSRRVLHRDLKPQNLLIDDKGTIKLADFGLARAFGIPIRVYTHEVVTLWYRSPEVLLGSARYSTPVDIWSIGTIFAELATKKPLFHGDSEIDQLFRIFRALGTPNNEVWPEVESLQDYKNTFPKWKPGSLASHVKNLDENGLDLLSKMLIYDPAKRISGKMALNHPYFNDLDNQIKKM
T9 sequence (P14635 whole entry, looked up): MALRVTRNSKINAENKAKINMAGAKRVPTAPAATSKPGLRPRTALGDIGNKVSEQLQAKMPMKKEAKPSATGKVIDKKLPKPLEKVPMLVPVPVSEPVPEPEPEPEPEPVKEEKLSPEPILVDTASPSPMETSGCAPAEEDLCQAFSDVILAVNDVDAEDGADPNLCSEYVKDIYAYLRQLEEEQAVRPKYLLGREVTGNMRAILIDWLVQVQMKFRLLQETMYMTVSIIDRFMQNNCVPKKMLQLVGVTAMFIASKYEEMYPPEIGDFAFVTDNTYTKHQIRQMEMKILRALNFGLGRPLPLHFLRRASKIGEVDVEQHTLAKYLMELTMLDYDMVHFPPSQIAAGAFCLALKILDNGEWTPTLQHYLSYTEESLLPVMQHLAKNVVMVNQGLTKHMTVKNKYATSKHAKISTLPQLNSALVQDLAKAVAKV
T4 sequence (O96020 whole entry, looked up): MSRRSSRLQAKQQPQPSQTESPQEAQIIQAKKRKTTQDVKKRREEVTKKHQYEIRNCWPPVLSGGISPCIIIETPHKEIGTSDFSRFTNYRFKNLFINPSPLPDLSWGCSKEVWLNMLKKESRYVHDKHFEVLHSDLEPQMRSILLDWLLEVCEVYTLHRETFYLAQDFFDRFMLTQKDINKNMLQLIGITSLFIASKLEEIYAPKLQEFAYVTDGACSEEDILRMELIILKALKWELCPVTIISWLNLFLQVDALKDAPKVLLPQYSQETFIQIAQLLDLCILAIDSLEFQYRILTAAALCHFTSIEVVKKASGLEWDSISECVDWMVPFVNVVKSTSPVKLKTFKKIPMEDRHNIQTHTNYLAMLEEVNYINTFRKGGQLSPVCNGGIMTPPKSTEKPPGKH
T4 sequence (P24864 whole entry, looked up): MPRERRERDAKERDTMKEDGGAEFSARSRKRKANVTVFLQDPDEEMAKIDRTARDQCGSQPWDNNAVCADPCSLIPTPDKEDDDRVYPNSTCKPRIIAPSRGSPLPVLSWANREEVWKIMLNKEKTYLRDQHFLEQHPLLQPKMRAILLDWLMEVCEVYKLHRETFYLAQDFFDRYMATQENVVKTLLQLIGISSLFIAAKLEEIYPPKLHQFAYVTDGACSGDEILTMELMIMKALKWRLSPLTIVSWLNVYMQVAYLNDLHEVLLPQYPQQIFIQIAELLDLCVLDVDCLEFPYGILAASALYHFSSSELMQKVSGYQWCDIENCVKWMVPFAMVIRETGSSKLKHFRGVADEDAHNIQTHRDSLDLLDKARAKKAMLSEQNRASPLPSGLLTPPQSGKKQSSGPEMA
T4 sequence (Q00526 whole entry, looked up): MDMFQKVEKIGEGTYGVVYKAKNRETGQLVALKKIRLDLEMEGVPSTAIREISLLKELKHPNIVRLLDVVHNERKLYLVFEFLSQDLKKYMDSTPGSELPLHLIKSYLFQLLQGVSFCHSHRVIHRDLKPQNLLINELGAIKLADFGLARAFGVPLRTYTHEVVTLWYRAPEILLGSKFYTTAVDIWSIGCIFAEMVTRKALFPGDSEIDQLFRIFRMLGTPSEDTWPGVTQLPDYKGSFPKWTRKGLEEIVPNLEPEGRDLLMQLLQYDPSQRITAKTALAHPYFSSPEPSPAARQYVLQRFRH
T5 sequence (Q00535 whole entry): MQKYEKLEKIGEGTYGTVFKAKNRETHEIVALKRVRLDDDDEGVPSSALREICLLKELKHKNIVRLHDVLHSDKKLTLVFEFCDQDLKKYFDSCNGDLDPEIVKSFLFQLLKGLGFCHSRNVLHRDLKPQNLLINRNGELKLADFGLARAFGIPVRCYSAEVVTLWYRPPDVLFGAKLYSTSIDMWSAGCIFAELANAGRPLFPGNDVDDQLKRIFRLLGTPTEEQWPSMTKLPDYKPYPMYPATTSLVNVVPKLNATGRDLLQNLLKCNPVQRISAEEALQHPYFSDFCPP
T5 sequence (Q15078 99-307 partner limits assumed): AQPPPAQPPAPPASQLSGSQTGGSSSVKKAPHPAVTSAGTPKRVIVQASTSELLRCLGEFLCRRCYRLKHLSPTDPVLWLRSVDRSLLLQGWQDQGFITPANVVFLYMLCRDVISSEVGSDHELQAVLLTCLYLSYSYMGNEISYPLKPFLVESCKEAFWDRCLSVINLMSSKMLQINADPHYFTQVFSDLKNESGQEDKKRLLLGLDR

For the compound `Cc1cccc(-c2[nH]c(C(C)(C)C)nc2-c2ccc3c(c2)OCO3)n1`, the residual activity in assay [1] turned out to be 97%; in [2], 106%; in [3] it was 133%; in [4] it was 103%; in assay [5], 98%; in assay [6] it was 90%. The residual activity came out at 89% in assay [7]; 83% in assay [8]; 88% in assay [9]; 92% in [10]; 97% in assay [11]; 104% in assay [12]. Further, the values for the residual activity in assay [13], in [14] and in assay [15] were 106%, 100% and 95%, respectively.
For `COc1cc2ncc(-c3ccccc3)nc2cc1OC`, the residual activity in [1] was 96%; in assay [2], 86%; in assay [16], 80%; in assay [17] it was 67%; in assay [3], 129%; in [6], 96%. In addition, the residual activity in assay [7] came to 91%; in [11], 93%; in assay [14] it was 95%; in assay [15] it was 91%.
Regarding `O=C1c2ccccc2-[n+]2ccc3c([nH]c4ccccc43)c21`, the residual activity came out at 75% in assay [1]; 74% in assay [2]; 112% in assay [16]; 89% in [17]; 112% in assay [18]; 107% in assay [19]. In addition, the residual activity in assay [3] was 84%; in assay [4], 77%; in assay [20], 92%; in assay [5] it was 97%; in [6], 87%; in assay [7] it was 81%. Moreover, the residual activity in assay [8] amounted to 72%; in assay [9], 82%; in [10], 108%; in assay [11], 82%; in assay [12] it was 87%; in assay [13], 82%. Further, the residual activity in assay [14] was 99%; in assay [15] it was 83%.
As to `Oc1c2ccccc2c2c3c(cccc13)N=N2`, the residual activity in assay [1] was found to be 38%; in [2] it was 29%; in [16] it was 64%; in [17] it was 9%; in [18], 52%; in assay [19] it was 35%. The residual activity in assay [3] was determined as 59%; in assay [4], 36%; in [20], 8%; in assay [5], 3%; in assay [6], 26%; in assay [7] it was 14%. Moreover, the residual activity in assay [12] came out at 76%; in assay [13] it was 31%; in assay [14] it was 75%; in [15] it was 24%.
In the case of `N#Cc1cnc2cnc(NCc3cccnc3)cc2c1Nc1ccc(F)c(Cl)c1`, the residual activity in assay [16] stood at 100%; in assay [17], 94%; in [18] it was 9%; in assay [19], 8%; in [3] it was 91%; in assay [4], 91%. For the same compound, the residual activity in assay [6] was found to be 21%; in assay [7], 11%; in [10], 22%; in assay [11] it was 11%; in [12], 123%; in assay [13], 97%. Further, the residual activity turned out to be 71% in assay [14] and 46% in assay [15].
Turning to `O=c1cc(-c2cccc3c2Sc2ccccc2S3)oc(N2CCOCC2)c1`, the residual activity in assay [1] was 102%; in [2], 96%; in [16], 107%; in assay [17], 96%; in assay [18], 101%; in assay [19], 77%. Also, the residual activity in assay [3] came to 96%; in assay [4], 78%; in assay [20], 101%; in assay [5] it was 87%; in [6], 99%; in [7] it was 97%. The residual activity is 95% in assay [8]; 94% in assay [9]; 112% in assay [10]; 90% in assay [11]; 101% in assay [12]; 85% in [13]. Moreover, the residual activity in [14] was found to be 121%; in assay [15], 80%.
Turning to `c1ccc(-c2n[nH]c3c2oc2ccccc23)cc1`, the residual activity came out at 114% in assay [16]; 73% in assay [17]; 94% in assay [18]; 75% in assay [19]; 128% in assay [3]; 64% in [4]. In addition, the residual activity in assay [5] worked out at 60%; in assay [6], 98%; in assay [7], 41%; in assay [8] it was 67%; in [9], 27%; in assay [10] it was 77%. The residual activity in assay [11] turned out to be 31%; in [12] it was 75%; in assay [13] it was 30%; in [14] it was 84%; in assay [15] it was 91%.
As to `COc1cc2ncnc(Nc3ccc(O)c(Br)c3)c2cc1OC`, the residual activity is 17% in [1]; 22% in [2]; 91% in assay [16]; 34% in assay [17]; 100% in assay [18]; 68% in [19]. The residual activity in [4] came out at 42%; in [20], 102%; in assay [5] it was 88%; in assay [6] it was 84%; in assay [7], 71%; in assay [8], 84%. The residual activity is 51% in [9]; 98% in [10]; 67% in assay [11]; 87% in [12]; 86% in [13]; 81% in [14]. In addition, the residual activity in assay [15] is 78%.
